Source: PubChem BioAssay (National Center for Advancing Translational Sciences (NCATS))
Only some compounds are listed: those with a hit (about 3.8% of all), similar ones and a draw of the others.
Nrf2 ARE act: qHTS of Nrf2 Activators; actives 0.31% (n = 410,000); AID 624171, 2012; Potency, µM (highest dose often 46.1 µM), most hits filed as activators; AREc32 ARE-luciferase reporter (MCF7-derived line), luminescence, 24 h; further: nearly all actives have a fitted effect of over 65% in size
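AREc32_Fluc, 1000 cells/well, OPTI-MEM + 5% FBS, o/n 37 deg C 5% CO2; 23 nL cpd by pin tool, 24 hr; Steady-Glo 30 min RT, luminescence.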
mIDH1 inhibitor: qHTS for Inhibitors of mutant isocitrate dehydrogenase 1 (IDH1): qHTS | AID 602179, 2012 | Isocitrate dehydrogenase [NADP] cytoplasmic (Homo sapiens), O75874 | actives 0.093% (n = 390,000) | Potency, µM (highest dose often 76.6 µM), usual class: inhibitors | IDH1-R132H enzyme, NADPH consumption, diaphorase/resazurin fluorescence; further: nearly all actives have a fitted effect of over 65% in size
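IDH1-R132H (0.5 ug/mL) preincubated 30 min with compound, then NADPH (0.016 mM) and alpha-KG (2 mM) added; 80 min at RT, pH 7.5. Remaining NADPH coupled via diaphorase/resazurin to fluorescence (540/590 nm); concentration-response curves normalized to no-enzyme control.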
ELG1 DNA repair: qHTS screen for small molecules that inhibit ELG1-dependent DNA repair in human embryonic kidney (HEK293T) cells expressing luciferase-tagged ELG1. HEK293T ELG1-luciferase reporter, luminescence, 16 h; DNA damage induced by 5-fluorouridine. Potency, µM (highest dose often 46.1 µM), hits mostly inhibitors. actives 2.3% (n = 330,000); further: nearly all actives have a fitted effect of over 55% in size
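Quantitative HTS, concentration-response format. 2,000 cells/well co-treated with 5-fluorouridine and compound, 16 hr in 5% CO2 at 37 °C; ONE-Glo luminescence read after 30 min.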
Nrf2 inh: Nrf2 qHTS screen for inhibitors | actives 2.1% (n = 360,000) | A549 ARE-Fluc reporter, luciferase luminescence, 18-24 h | AID 504444, 2011 | Potency, µM (doses to about 46 µM), most hits filed as inhibitors; further: nearly all actives have a fitted effect of over 60% in size
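In this cell-based qHTS, ARE-driven firefly luciferase in A549 cells reports Nrf2 activity; the luminescent signal after BugLite lysis is the measured value, with a prior CellTiter-Fluor read for cell health.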
A549 tox-1: Nrf2 qHTS screen for inhibitors: counterscreen for cytotoxicity. AID 504648, 2011. A549 ARE-Fluc cells, CellTiter-Fluor viability, 18-24 h. Potency, µM (titrated, usually from 46 µM), usual class: inhibitors. actives 0.16% (n = 390,000)
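Cytotoxicity counterscreen: CellTiter-Fluor fluorescence was measured in A549 ARE_Fluc cells after 18-24 h of compound exposure in a concentration series. The subsequent BugLite luminescent read reports ARE-luciferase activity.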
FLuc counter 3: Nrf2 qHTS screen for inhibitors: Purified Fluc Biochemical Counterscreen for Hit Validation; AID 720522, 2013; purified firefly luciferase, luminescence inhibition; shares compounds with Nrf2 inh; Potency, µM (top dose mostly 57.5 µM), most hits filed as inhibitors; actives 4% (n = 1,400); further: nearly all actives have a fitted effect of over 65% in size
Target sequence (P08659 whole entry, looked up): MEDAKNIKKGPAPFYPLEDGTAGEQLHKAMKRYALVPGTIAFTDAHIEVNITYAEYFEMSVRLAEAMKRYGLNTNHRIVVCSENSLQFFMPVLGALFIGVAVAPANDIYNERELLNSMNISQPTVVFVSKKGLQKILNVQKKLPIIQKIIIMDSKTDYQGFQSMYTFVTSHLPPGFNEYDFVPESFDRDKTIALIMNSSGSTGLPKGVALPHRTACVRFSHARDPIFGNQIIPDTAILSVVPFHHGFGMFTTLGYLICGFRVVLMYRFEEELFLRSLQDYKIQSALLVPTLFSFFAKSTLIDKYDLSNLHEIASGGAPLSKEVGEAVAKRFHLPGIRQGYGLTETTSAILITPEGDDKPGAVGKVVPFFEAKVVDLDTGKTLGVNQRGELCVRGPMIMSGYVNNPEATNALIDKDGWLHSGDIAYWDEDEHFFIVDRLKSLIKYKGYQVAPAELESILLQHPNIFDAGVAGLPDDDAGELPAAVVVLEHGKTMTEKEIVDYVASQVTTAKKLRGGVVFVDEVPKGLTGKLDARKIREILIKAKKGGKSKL
A549 tox-2: Nrf2 qHTS screen for inhibitors: A549 ARE-Fluc Cytotoxicity Counterscreen for Hit Validation; shares compounds with Nrf2 inh; A549 ARE-Fluc cells, cytotoxicity counterscreen; Potency, µM (top dose mostly 46.1 µM), most hits filed as inhibitors; actives 2% (n = 1,400);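 further: cells exposed to compounds for 18 to 24 hours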
ARE-Fluc inh: Nrf2 qHTS screen for inhibitors: Nrf2 A549 ARE-Fluc Confirmation Assay for Hit Validation; shares compounds with Nrf2 inh; A549 ARE-firefly luciferase reporter, luminescence; Potency, µM (doses to about 46.1 µM), usual class: inhibitors; actives 74% (n = 1,400); AID 720524, 2013; further: nearly all actives have a fitted effect of over 65% in size
Hits are given with their value; - = inactive; ? = inconclusive; . = not tested or not shown; [ ] = remark or other dose. The call rests on the fitted dose curve; in most records, active means well fitted curve in the direction sought with a large enough effect; inconclusive means small, poorly fitted or top-dose-only effect, or another doubt; inactive means no such curve, though single readings can be large; an effect the other way counts as inactive or inconclusive.

SMILES	Nrf2 ARE act	mIDH1 inhibitor	ELG1 DNA repair	Nrf2 inh	A549 tox-1	FLuc counter 3	A549 tox-2	ARE-Fluc inh
Oc1cccc2c(CC(O)c3c[nH]c4ccccc34)ccnc12 (stereo not drawn)	.	.	.	.	.	-	-	4.11µM
O=C(Nc1ccc(Br)cc1)c1cc(S(=O)(=O)N2CCc3ccccc32)ccc1F	-	-	.	.	-	.	.	.
Cc1cc(N(C)N)nc(NC(=O)NS(=O)(=O)c2ccccc2Cl)n1	-	-	-	-	-	.	.	.
COc1cccc(C2=C(C(C)=O)Sc3nncn3N2C(C)=O)c1	-	?	.	.	-	.	.	.
COc1ccccc1NC(=O)Cn1cnc2sc(C(=O)Nc3ccc(OC)c(OC)c3)c(C)c2c1=O	-	-	-	?	?	.	.	.
Cc1c(C(=O)NCc2ccccc2Cl)sc2nc3n(c(=O)c12)CCCCC3	-	-	.	4.61µM	-	-	-	-
Cc1ccc(-n2cnc3cc(C(=O)NCc4ccc(F)cc4)ccc32)c(C)c1	-	-	.	.	-	.	.	.
CCOC(=O)c1cnc2ccc(OCC)cc2c1NCCc1ccc(OC)c(OC)c1	-	-	.	3.66µM	-	-	?	13µM
COCCNC(=O)CCCn1c(SCC(=O)Nc2ccc(F)cc2)nc2c(sc3ccccc32)c1=O	-	-	.	-	-	.	.	.
Cc1ccc(-n2c(SCC(=O)O)nc3c(sc(=S)n3-c3ccc(C)c(C)c3)c2=O)cc1	-	-	-	-	-	.	.	.
Cc1cccc(NC(=O)C2CCN(S(=O)(=O)c3cccs3)CC2)c1	-	-	-	-	-	.	.	.
Cc1cccc(C2C=C(c3ccc(C)c(C)c3)Nc3nnnn32)c1 (stereo not drawn)	-	-	.	.	-	.	.	.
COc1ccc(-c2noc(-c3ccccc3C(=O)NCc3ccco3)n2)cc1	?	-	?	.	-	.	.	.
Cc1cc(N2C(=O)c3ccccc3C2=O)n[nH]1	.	.	.	-	-	.	.	.
CN(CC(=O)NCc1ccccc1)S(=O)(=O)c1ccc2[nH]c3c(c2c1)CCCC3	-	-	.	-	-	.	.	.
CCCCn1c(Oc2cccc(C(=O)OC)c2)nc2c1c(=O)n(C)c(=O)n2C	-	-	.	.	-	.	.	.
COc1ccc(-c2c(C)sc(NC(=O)c3ccnn3C)c2C#N)cc1	-	-	-	6.51µM	-	-	?	.
COc1cccc(CN(C)C(=O)c2cccc(S(=O)(=O)N3CCN(c4ccccc4)CC3)c2)c1OC	-	-	.	7.31µM	?	-	?	0.116µM
COc1ccc(NC(=O)CSc2nc(-c3ccco3)cc(C(F)(F)F)n2)cc1Cl	-	-	.	7.3µM	-	-	-	21µM
Cc1cccc(/C=C/c2cccs2)n1	.	.	.	.	.	-	-	2.6µM
CN(c1cccc(NC(=O)CN(c2ccc(C34CC5CC(CC(C5)C3)C4)cc2)S(C)(=O)=O)c1)S(C)(=O)=O	-	-	?	7.31µM	?	-	?	20.6µM
O=C(c1ccc2c(c1)OCCO2)N1CCN(c2nc(-c3cccs3)nc3ccccc23)CC1	.	.	.	?	-	.	.	.
COC(=O)c1cnc(N2CCN(c3ccc(F)cc3)CC2)c2ccccc12	-	-	.	.	-	.	.	.
O=C(c1cccc(S(=O)(=O)N2CCOCC2)c1)N(Cc1nnc(-c2ccccc2Cl)o1)C1CC1	-	-	?	-	-	.	.	.
O=C(/C=C/c1ccc(Cl)cc1)NC(=S)Nc1ccc(NC(=O)c2ccco2)cc1	-	-	?	0.82µM	-	-	-	0.82µM
SMILES	Nrf2 ARE act	mIDH1 inhibitor	ELG1 DNA repair	Nrf2 inh	A549 tox-1	FLuc counter 3	A549 tox-2	ARE-Fluc inh
CCOc1ccc(NC(=S)NC(=O)/C=C/c2ccc(C)cc2)c([N+](=O)[O-])c1	-	-	-	?	-	.	.	.
CCN(CC)c1ccc(/C=C/c2ccncc2)cc1	.	.	.	.	.	-	6.5µM	1.5µM
CN(Cc1cnc2nc(N)nc(N)c2n1)c1ccc(C(=O)NC(CCC(=O)O)C(=O)O)cc1 (stereo not drawn)	-	-	.	0.291µM	-	-	-	1.46µM
O=C(N/N=C/c1ccc([N+](=O)[O-])s1)c1ccccc1Br	-	-	-	9.2µM	?	?	-	5.8µM
Fc1ccc(Nc2nc3nonc3nc2Nc2cccc(C(F)(F)F)c2)cc1	-	-	.	1.46µM	8.2µM	-	5.8µM	1.03µM
COc1cccc(-n2c(CN3CCN(c4ccc(C)cc4)C(C)C3)nc3ccc([N+](=O)[O-])cc3c2=O)c1 (stereo not drawn)	-	-	?	-	-	.	.	.
O=C(Nc1ccc(NC(=O)c2ccco2)cc1)c1ccco1	-	-	-	-	-	.	.	.
COc1ccc(C(=O)N/N=C(\c2ccccc2)c2ccccn2)cc1	-	-	?	8.2µM	?	-	-	?
CCOc1ccc(OCCSc2ccc(S(=O)(=O)N3CCN(C)CC3)cn2)cc1	-	-	-	?	-	.	.	.
O=C(Nc1c(F)cccc1F)c1cnc(N2CCN(c3ccccn3)CC2)c2ccccc12	-	-	18µM	9.2µM	?	-	-	?
CCn1cc2nc(SCc3ccc(F)cc3)n(CCc3ccccc3)c(=O)c2n1	-	-	.	?	-	.	.	.
COc1cccc(C2=CC(c3ccccc3F)n3ncc(C(=O)Nc4ccc(C)cc4)c3N2)c1 (stereo not drawn)	-	-	.	.	-	.	.	.
CN(C)c1ccc(/C=C/c2ccc3c4ccccc4ccc3[n+]2-c2ccccc2)cc1	-	29.3µM	1.46µM	3.66µM	10.3µM	?	7.31µM	2.91µM
Cc1ccc(-c2onc(C)c2C)cc1S(=O)(=O)N1c2ccccc2CC1C (stereo not drawn)	-	-	.	8.2µM	-	-	-	?
COc1ccc(C2c3c(ncn(CCCc4ccccc4)c3=N)Oc3ccc4ccccc4c32)cc1OC (stereo not drawn)	.	.	.	-	-	.	.	.
CN(CCOc1ccc(Cl)cc1)C(=O)c1cccc(S(=O)(=O)N2CCN(c3ccccc3)CC2)c1	-	-	.	5.8µM	?	-	-	23.1µM
COc1cccc(CNC(=O)c2cccc(S(=O)(=O)N3CCN(c4ccc(F)cc4)CC3)c2)c1	-	-	?	?	-	-	-	?
CC(=NCCc1c(C)[nH]c2ccc(OCc3ccccc3)cc12)C1=C(O)CC(c2ccccc2)CC1=O (stereo not drawn)	-	-	?	-	-	.	.	.
